This is one part of a sample in which hits are shown more often than they occur.
Artemis inh = Artemis endonuclease inhibitors, primary screen, biochemical, fluorescence intensity, FAM/BHQ-1 hairpin substrate. AID 686954, 2013. recombinant Artemis, quenched FAM hairpin cleavage fluorescence. Protein artemis (Homo sapiens), Q96SD1. inhibition, % at 10 µM. actives 0.78% (n = 30,000);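 active = at 10 µM dose, at least 30% inhibition, measured as corrected fluorescence normalized to stimulator and neutral control wells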
Target sequence (Q96SD1 whole entry, looked up): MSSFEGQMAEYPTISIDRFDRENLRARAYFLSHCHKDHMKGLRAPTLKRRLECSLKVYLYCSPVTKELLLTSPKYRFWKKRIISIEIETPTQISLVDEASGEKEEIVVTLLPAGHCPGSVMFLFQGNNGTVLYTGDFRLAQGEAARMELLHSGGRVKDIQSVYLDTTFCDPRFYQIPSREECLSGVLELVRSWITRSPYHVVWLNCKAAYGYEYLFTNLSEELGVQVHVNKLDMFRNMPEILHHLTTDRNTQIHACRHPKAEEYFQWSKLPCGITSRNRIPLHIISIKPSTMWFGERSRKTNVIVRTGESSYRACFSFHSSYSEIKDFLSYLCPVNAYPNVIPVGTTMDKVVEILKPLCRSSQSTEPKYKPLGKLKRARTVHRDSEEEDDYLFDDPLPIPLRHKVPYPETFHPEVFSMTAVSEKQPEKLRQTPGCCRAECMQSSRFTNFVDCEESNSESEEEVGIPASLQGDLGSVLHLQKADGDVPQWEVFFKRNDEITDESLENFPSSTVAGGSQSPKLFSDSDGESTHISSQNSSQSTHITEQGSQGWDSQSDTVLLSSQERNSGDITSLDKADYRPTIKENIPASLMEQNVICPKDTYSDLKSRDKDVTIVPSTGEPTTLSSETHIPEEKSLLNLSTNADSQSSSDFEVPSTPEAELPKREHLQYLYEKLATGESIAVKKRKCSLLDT
* marks the source's active call; other numbers are inactive results.

SMILES	Artemis inh
Cc1cccc(-n2cnc(C(=O)N/N=C/c3ccccc3)c2)n1	8
O=C1CCCC(=O)C1=Cc1c[nH]c2ccccc12	-1
O=C(c1ccc(O)cc1)c1ccc(Cl)cc1	8
CCOC(=O)Cc1cc(=O)n2[nH]c(C)c(-c3ccc(OC)cc3)c2n1	5
Cc1cc(C)n(-c2nc(NCC(C)O)c3c4c(sc3n2)CCCC4)n1 (stereo not drawn)	39*
O=C(Cc1cn2ccsc2n1)OCc1ccccc1	-6
COc1ccc(C(=O)NCCCn2ccnc2)cc1	-4
c1ccc(N2CCN(c3nc(-c4ccccn4)nc4ccccc34)CC2)cc1	93*
COc1ccc(C)cc1NC(=O)CN(C)S(=O)(=O)c1cccs1	1
Cc1[nH][nH]c(=O)c1C(c1c(C)[nH][nH]c1=O)c1cn(Cc2cccc3ccccc23)c2ccccc12	47*
CCOc1ccc(S(=O)(=O)N(CC(=O)N/N=C/c2ccc(-c3ccc([N+](=O)[O-])cc3)o2)c2ccccc2)cc1	27
Cc1nnc(C)n1/N=C/c1cccn1C	2
O=C1c2ccccc2C(=O)c2c1ccc(C(=O)N1CCCCC1)c2NCCO	2
COc1ccc(NC(=O)CSc2nc3c(cc2C#N)CN(C)CC3)cc1	37*
CCCNC(=O)Cn1c(=O)oc2ccccc21	4
COc1ccc(C2C(C(=O)c3ccc(C)o3)=C(O)C(=O)N2c2cc(C)on2)cc1OC (stereo not drawn)	2
c1ccc(-c2nc(NCc3ccco3)c3ccccc3n2)nc1	64*
CC1CCCCN1S(=O)(=O)c1ccc(C(=O)Nc2nnc(-c3ccccc3Cl)o2)cc1 (stereo not drawn)	32*
CCCCn1c(=NC(=O)c2ccc3c(c2)OCO3)c(C#N)cc2c(=O)n3cccc(C)c3nc21	40*
COc1cccc(/C=C2/CN(C)CC3=C2OC(N)=C(C#N)C3c2cccc(OC)c2)c1 (stereo not drawn)	2
O=C(CC(c1ccccc1)c1ccccc1)OCn1nnc2ccccc2c1=O	3
CCN(CCO)c1ccc(-n2c(N)c(C(=O)OC)c3nc4ccccc4nc32)cc1	-4
N=c1c2c3c(sc2ncn1CCCO)CCCC3	-3
CCn1c(NN)nc2sc3c(c2c1=O)CCC3	1
Cc1nc(NCCc2ccccc2F)c(C#N)c(C)c1[N+](=O)[O-]	3
SMILES	Artemis inh
Cc1ccc(-c2cc(C(=O)NCc3ccco3)c3ccccc3n2)s1	3
CCOC(=O)c1ccc(COC(=O)c2cc3ccccc3oc2=O)o1	-8
CCOC(=O)C1CCCN(Cc2nc(N)nc(Nc3ccc(Cl)cc3)n2)C1 (stereo not drawn)	34*
Cc1nn(Cc2c(Cl)cccc2Cl)c(C)c1NC(=O)c1cnn2c(C(F)F)cc(-c3ccccc3)nc12	25
Cc1cc(NC(=O)Cn2c(C)nc3ccccc3c2=O)ccc1Br	-8
Cc1ccc(-c2nnc(N3CCOCC3)c3ccccc23)cc1S(=O)(=O)NCC1CCCO1 (stereo not drawn)	-4
Cc1cc(C)c2c(=O)[nH]c(=O)n(Cc3ccccc3)c2n1	0
CCCC(=O)Nc1ccc(N2CCCCC2)cc1	-6
COC1(OC)C(/C=C/c2ccc(Cl)cc2)C(C#N)(C#N)C1(OC)OC (stereo not drawn)	-2
O=C(CSc1nnc(C2CC2)n1-c1ccccc1)Nc1ccc(N2CCOCC2)cc1	-2
N#Cc1c(N2CCCC2)nc(N)c2c(N)nc(N3CCCC3)cc12	67*
O=C(Nc1nc2n(n1)C(c1ccccc1)CC(c1ccc(Cl)cc1)N2)c1ccco1 (stereo not drawn)	31*
O=C(NNC(=O)c1cc(O)c(O)c(O)c1)NC1CCCCC1	31*
Cc1nn(CC#N)c(=O)n1-c1ccccc1	1
Cc1sc(NC(=O)C2CCCCC2C(=O)O)c(C(N)=O)c1-c1ccccc1 (stereo not drawn)	2
O=C1NC(c2ccccc2)(C(F)(F)F)C(=O)N1Cc1cccnc1 (stereo not drawn)	4
Cc1cccc(C)c1NC(=O)/C(=C/c1ccco1)c1ccccc1	0
O=C(Cn1nnc(-c2ccccc2Cl)n1)NCc1ccc2c(c1)OCO2	-7
Cc1ccc(C2CC(c3cccs3)=NN2C(=O)c2ccc(Br)o2)cc1 (stereo not drawn)	7
CCCCN(CC)S(=O)(=O)c1ccc(C(=O)Nc2nnc(-c3ccccc3Cl)o2)cc1	10
S=c1[nH]nc(Cc2sc(-c3ccccc3)nc2-c2ccccc2)o1	15
Cc1ccc(C(=O)Nc2nc3nc(-c4ccccc4)cc(=O)n3[nH]2)cc1	3
CC(=O)Nc1ccc(S(=O)(=O)N(C)CCOCc2ccccc2)cc1	-1
CCn1c(NCc2cc(Br)ccc2NS(=O)(=O)c2ccc(C)cc2)nc2ccccc21	7
O=C(c1ccccc1)c1nn(-c2ccccc2)c(=O)cc1C(F)(F)F	-4
Nc1nc(CSCCO)nc(Nc2ccccc2)n1	-3
CCCNc1nc(C)c(C(C)=O)cc1C#N	-5
O=S(=O)(Nc1nc2ccccc2nc1NCc1ccco1)c1ccc(Cl)cc1	13

Screening data as filed in PubChem BioAssay.
